Shown is part of a subset that was picked to be rich in hits.
Pf Dd2 growth – Plasmodium falciparum Dd2 growth inhibition; AID 1347417; Potency, µM (titrated, usually from 28.9 µM), for the others: at the highest dose activity, negative = inhibition, usual class: inhibitors; hit rate 4.3% among 120,000; P. falciparum Dd2 growth, SYBR Green, 72 h; active = well fitted inhibition curve with a large enough effect;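 also: plate controls were DMSO vehicle for no effect and reference drug for full effect; nearly all actives have a fitted effect of over 65% in size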
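Readout: SYBR Green fluorescence, 485 nm excitation, 535 nm emission, after ~16 h lysis at 37C. Before that, Dd2-infected red cells (2.5% hematocrit) grew 72 h with compound, 29 uM top final concentration.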
Numbers without * were called inactive; i = inactive; [ ] = another dose, or the depositor's remark. Potency is read from the fitted curve at half-maximal effect.

SMILES	Pf Dd2 growth
O=C(c1nc(-c2cccnc2)c2ccccn12)N1CCN(c2ncccn2)CC1	-1.8%
CN(Cc1ccccc1)C(=O)C[C@@H]1c2nc(NC(=O)CC(C)(C)C)sc2C[C@@H]2[C@](C)(CO)[C@H](O)CC[C@]21C	i
CC1CCN(c2ccc(CNC(=O)CC3=C4CCCCC4N(C)C3=O)cc2)CC1 (stereo not given)	10µM*
CCCCC(=O)NC1CCN(c2cnn(C)c(=O)c2)CC1	6.7%
COc1ccc(C(=O)NCC(=O)N2CCCCCCNC(=O)CC2c2ccccc2)cc1F (stereo not given)	i
COCC(=O)N1CCC(C(NC(=O)c2ccccc2)C(=O)N2CCCCC2)CC1 (stereo not given)	-6.2%
CC1=C[C@@H](CNC(=O)NC2CCCCC2)[C@H](C(C)C)C[C@H]1Cc1nc2ccc(C)cc2[nH]1	-18.5%[44.1 µM]
CCN(CC)C(=O)C1CCN(S(=O)(=O)c2ccc3c(c2)CCCN3C(C)=O)CC1	-3.7%
O=C1Nc2ccccc2C12CCN(Cc1ccsc1)CC2	13.2%[44.1 µM]
CCC1CCCCN1CCCNC(=O)c1ccc2c(c1)N(Cc1cccc(Cl)c1)C(=O)c1ccccc1S2(=O)=O (stereo not given)	-5.9%
CCOC(=O)c1cc(-c2ccccc2)n(CCC(=O)Nc2cc(C)cc(C)c2)c1C	3.16µM*
Cc1ccc(-n2nc(C)c3c(C)c(CCC(=O)NCc4ccccc4Cl)c(C)nc32)cc1	5.62µM*
c1ccc(OCCC2CCNC2)cc1 (stereo not given)	i
CCc1nncn1C1CCN(S(=O)(=O)c2ccc(F)cc2)CC1	-11.4%
CC(C)C(=O)N1CCC(N2CC(OCC3CC3)C23CCCCC3)CC1 (stereo not given)	3.16µM*
COc1ccc(CC(=O)Nc2ccc(=O)n3c2[C@@H]2C[C@@H](CN(C(=O)Nc4ccc(F)cc4)C2)C3)cc1	14.2%
CN(Cc1ccc2nsnc2c1)C(=O)c1ccc(N2CCCC2=O)cc1	13.2%
COCCN(Cc1ccco1)C(=O)c1cc2c(=O)[nH]c3ccc(C)cc3c2s1	i
COc1ccc(CN2CCCC3(C2)C(=NC2CCCCC2)NC(=O)N3c2cccc(OC)c2)cc1 (stereo not given)	8.91µM*
O=C(c1ccccc1)N1CCC2(CC1)CC(N(Cc1ccc(F)cc1)C1CC1)CCO2 (stereo not given)	7.94µM*
NC(=O)[C@@H]1CN(C(=O)c2ccco2)C[C@H]1COc1ccccc1	0.4%
N#C/C(=C\c1c(Oc2ccc(Br)cc2)nc2ccccn2c1=O)c1nc2ccccc2s1	6.5%
Cc1noc(C)c1CC(=O)NCCc1noc(C2CC2)n1	-6.0%
CCOC(=O)C1(Cc2ccccc2C)CCCN(Cc2cn(CC(N)=O)c3ccccc23)C1 (stereo not given)	14.1µM*
COc1ccc(C2Cn3cnc(C(=O)N4CCC(C(=O)Nc5cccc(F)c5)CC4)c3CO2)cc1 (stereo not given)	-25.5%
SMILES	Pf Dd2 growth
N#Cc1cccc(CN2CCc3ncc(C(=O)NCCOc4ccccc4)n3CC2)c1	-1.2%[44.1 µM]
CCCc1ccc(S(=O)(=O)NC2CCN(c3ccc(=O)n(CC4CC4)n3)CC2)cc1	i
Cn1c(=O)oc2ccc(C(=O)N3CCn4nc(C(O)CO)cc4C3)cc21 (stereo not given)	-10.8%
COc1ccc(CN[C@@H]2C=C[C@@H](c3c(C)nn(-c4ccccc4)c3C)C2)cc1	6.31µM*
CC(C)N[C@H]1C[C@@H](Cc2cc(CO)on2)C1(C)C	-15.6%[44.1 µM]
Cc1ccc(OCC(=O)Nc2ccc3nc(Nc4cccc(Cl)c4)cc(C)c3c2)cc1	35.8%
Cc1ccc(CN2CCN(C3CCN(Cc4ccccn4)CC3)CC2CCO)o1 (stereo not given)	-7.1%
COc1cccc(Nc2cc(C)nc3nc(-c4ccc(Cl)cc4)nn23)c1	15.9%
CNC(=O)[C@H]1C[C@H](Oc2ccccc2)CN1S(=O)(=O)Cc1ccccc1	8.8%
O=C(c1ccc2c(c1)OCO2)N1CCC2(CCCN(CCCc3ccccc3)C2)C1 (stereo not given)	-3.0%
COc1ccc(C(=O)N[C@@H]2CCC[C@@H]2C(=O)NCc2cc(OC)ccc2OC)cc1	-5.1%
COc1ccc(S(N)(=O)=O)cc1C(=O)N1CCC2(CN(C)C(=O)O2)C1 (stereo not given)	6.9%
O=C(Cc1ccccc1Cl)Nc1cccc(-c2nnc3n2CCCC3)c1	7.08µM*
CC(C)C(=O)N1CCC2(CC1)CC(N(Cc1ccccc1)C1CC1)CCO2 (stereo not given)	-23.5%
CCC(=O)N1CCN(c2nc3c(s2)CC(C(=O)Nc2ccc(F)cc2F)CC3)CC1 (stereo not given)	5.01µM*
CS(=O)(=O)c1ncc(Cl)c(C(=O)Nc2c(C(=O)Nc3ccccc3)oc3ccccc23)n1	i
CN1CCC(N2CCN(S(=O)(=O)c3ccccc3C(F)(F)F)CC2)C1=O (stereo not given)	-14.8%
Cc1cccc(NC(=O)CSc2nnc(C)c(=O)[nH]2)c1	49.1%
CC(C)N(C(=O)Cn1cc(S(=O)(=O)Cc2ccc(Cl)cc2)c2ccccc21)C(C)C	i[5.79 µM]
O=C(N[C@@H]1CN(C(=O)Nc2ccccc2)CCC[C@H]1O)c1ccc(OCc2ccccc2)cc1	-16.0%
Cc1ccc(NC(=O)Cn2nc3n(c2=O)CCCC3)cc1F	i
CCOc1ccccc1NC(=O)Cc1csc(COc2cccc(C)c2)n1	11.2µM*
Cc1oc2ncnc(N3CCCCC3)c2c1C(=O)NCC1CCN(Cc2cccc(F)c2)CC1	-17.0%
O=C(O)C1(CC2CC2)CCCN(Cc2ncccn2)C1 (stereo not given)	-2.7%
CN(CC1(C)CCOCC1)C(=O)c1cc(Cl)ccc1F	-5.3%
SMILES	Pf Dd2 growth
O=C(Cc1c[nH]c2ncc(-c3ccsc3)cc12)NCc1cccnc1	i
CC(C)N1CCN(C(=O)C2CCCCC(=O)N2C)CC1 (stereo not given)	-1.9%
COc1ccc(F)c(CN2CCC(CCC(=O)N3CCN(c4ccccc4)CC3)CC2)c1	-29.8%
Cc1cccc(C(=O)N2C(C(=O)NCC(C)C)COC23CCN(C(=O)c2ccc(F)cc2)CC3)c1 (stereo not given)	i
CCc1nc2c(c(-c3ccc(OC)cc3)n1)CCN(Cc1ccsc1)CC2	-26.7%
COc1ccc(-c2noc(-c3cccn3CC(=O)Nc3ccc(F)c(F)c3)n2)cc1F	2.82µM*
O=C1NC(=NC2CCCCC2)C2(CCN(Cc3ccsc3)C2)N1c1cc(F)cc(F)c1 (stereo not given)	6.2%
CCN1CCN(C(c2ccccc2Cl)c2c(O)cc(C)n(Cc3ccco3)c2=O)CC1 (stereo not given)	10.0%
O=C(Nc1ccccc1)N1CCC(N2CCCNC2=O)CC1	8.4%[44.1 µM]
COc1ccc(NC(=O)c2nnn(Cc3ccccc3C)c2N)c(OC)c1	1.12µM*
Cc1ccc(CNC(=O)N2CCCC(CN3CCCC3)CC2)cc1 (stereo not given)	4.47µM*
CCCn1cc(CN2CCC(CO)(Cc3ccccc3Cl)CC2)c(C)n1	i
CC1CCC2(CC1)NC(=O)N(CC(=O)NCc1cccc(Br)c1)C2=O (stereo not given)	i
Cc1cccc(Nc2nc(-c3ccccc3)nc3ccccc23)c1	-19.7%
CC[C@H]1CN(C(=O)c2ccc(F)cc2)CC[C@H]1CC(=O)NCc1ccccc1	-12.7%[44.1 µM]
CCCCN(CCCNC(=O)c1cc(Nc2ccc(OC)c(OC)c2)nc2ccccc12)Cc1ccccc1	2.24µM*
